Screening data: PubChem, National Center for Advancing Translational Sciences (NCATS)
An excerpt weighted towards active compounds, which were near 0.71% of everything screened.
USP2a block = blocks human ubiquitin-specific protease USP2a | O75604 | USP2 core, Ub-CHOP2 coupled fluorogenic reporter, 485/531 | Potency, µM (highest dose often 38.3 µM), for the others: top-dose activity change, negative = inhibition, most hits filed as inhibitors | actives 0.01% (n = 330,000);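 further: potency means the concentration at half of the fitted maximal effect; plate controls were DMSO wells for no effect and full inhibition by NEM control for full effect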
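USP2 core (10nM final) preincubated 30min RT with compound in 20mM Tris-HCl pH 8.0, 2mM CaCl2, 2mM beta-mercaptoethanol, 0.05% CHAPS; 25nM Ub-CHOP2 plus 25nM reporter substrate added, fluorescence (Ex485/Em531) read after 60min.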
Coupling enz = coupling enzyme interference in Giardia aldolase counter-screen; coupling enzyme system counterscreen, AmpLite Red fluorescence; actives 0.67% (n = 290,000); activity change, negative = inhibition, % at 58.2 µM, hits read low; in the data active means activity change below about -30%
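Final compound at 57.5 uM, incubated 10 min at RT with coupling enzyme reagent (glyceraldehyde-3-phosphate), then 20 min with substrate and AmpLite Red detection. Fluorescence read at 525/598 nm; tests interference with the coupling assay, not aldolase inhibition.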
USP1 inh = USP1/UAF1 (human) deubiquitinase inhibition | recombinant USP1/UAF1, Ub-Rhodamine cleavage fluorescence | Potency, µM (titrated, usually from 57.1 µM), without a hit: at the highest dose activity change, negative = inhibition, usual class: inhibitors | O94782 | actives 0.23% (n = 390,000); further: potency means the concentration at half of the fitted maximal effect; nearly all actives have a fitted effect of over 60% in size
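USP1/UAF1 complex at 1 nM was preincubated with compound for 15 min at room temperature, then Ub-Rho substrate (150nM final) was added. Fluorescence (480/540 nm) was read kinetically, 6 reads every 60 seconds.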
GALK inh = galactokinase (human) inhibition. Purified GALK, Kinase-Glo residual ATP luminescence. Potency, µM (series often up to 57.5 µM), for the others: at the top dose activity change, negative = inhibition, actives largely listed as inhibitors. actives 0.007% (n = 270,000). AID 1868; further: potency means the concentration at half of the fitted maximal effect
Target sequence (P51570 whole entry, looked up): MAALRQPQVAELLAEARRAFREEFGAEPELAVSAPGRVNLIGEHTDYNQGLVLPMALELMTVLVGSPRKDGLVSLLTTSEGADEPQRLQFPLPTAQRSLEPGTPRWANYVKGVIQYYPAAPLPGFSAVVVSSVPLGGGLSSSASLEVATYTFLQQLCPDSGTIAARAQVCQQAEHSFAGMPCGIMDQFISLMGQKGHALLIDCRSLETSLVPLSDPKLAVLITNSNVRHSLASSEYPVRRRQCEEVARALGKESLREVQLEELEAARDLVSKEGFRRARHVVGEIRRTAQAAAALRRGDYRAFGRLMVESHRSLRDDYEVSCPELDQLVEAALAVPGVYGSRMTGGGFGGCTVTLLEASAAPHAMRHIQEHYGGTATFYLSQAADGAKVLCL
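GALK at 5 nM final was combined with compound, 35 uM ATP and 100 uM galactose in HEPES pH8.0 with MgCl2 and DTT. The reaction ran one hour at room temperature before luminescent ATP detection.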
Eya2 phos inh = inhibitors of human Eya2 phosphatase activity | AID 488837 | O00167 | actives 0.006% (n = 330,000) | recombinant Eya2, OMFP fluorescence dephosphorylation (OMFP is methylfluorescein phosphate) | Potency, µM (doses to about 76.9 µM), for inactives: at the top dose activity, negative = inhibition, usual class: inhibitors; further: potency means the concentration at half of the fitted maximal effect
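Eya2 (0.2 uM) preincubated 10 min at ambient with compound, then OMFP substrate added at 50 uM; 10 min reaction in 50 mM HEPES pH 7.5, 50 mM NaCl, 5 uM MgCl2, 0.05% BSA, 1 mM DTT. Fluorescence read at Ex 485/Em 525 nm.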
PI4K2A inh = blocks human PI4K2A kinase activity | Q9BTU6 | purified PI4K2A, ADP-Glo luminescence, 1 h; stronger effect = lower value | activity change, negative = inhibition, % at 76.9 µM | actives 0.13% (n = 420,000); in the data active means activity change below about -50%; inconclusive means mostly about -30% to -49%;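 further: -100% = wells without enzyme as full effect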
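PI4K2A activity was measured by ADP-Glo luminescence: enzyme (4 ug/mL stock) and phosphatidylinositol (1.2 mM stock) in Tris pH 7.5/MgCl2/EGTA/Triton X-100 buffer were reacted with ATP (300 microM stock) for one hour at ambient temperature.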
An asterisk follows results filed as active; u = inconclusive; x = no result given; ! = not confirmed by another sample. Unless noted, the call rests on the fitted dose curve; in most records, active means well fitted curve in the direction sought with a large enough effect; inconclusive means small, poorly fitted or top-dose-only effect, or another doubt; inactive means no such curve, though single readings can be large; an effect the other way counts as inactive or inconclusive. Unless noted, on the % scale 0 is the no-effect control and ±100 the full control effect.

SMILES | USP2a block | Coupling enz | USP1 inh | GALK inh | Eya2 phos inh | PI4K2A inh
COc1ccccc1N1CCN(CCN(C(=O)C2CCCCC2)c2ccccn2)CC1 | 0% | x | -9% | x | 4% | -65*!
CN(C)c1ccc(N=Cc2ccco2)cc1 | 1% | -42* | u | 6% | -1% | -23
O=C(CCc1ccc(S(=O)(=O)N2CCOCC2)cc1)N/N=C/c1ccc(O)c(O)c1O | 6% | -31* | -17% | 0% | 9% | -7
CCNc1ccc(Br)cc(C(=O)/C=C/c2ccc(Cl)cc2)c1=O | 1% | -28 | 32µM* | x | 6% | 3
Nc1ncnc(Nc2ccc(S(N)(=O)=O)cc2)n1 | 0% | -3 | -6% | -2% | u | -65*
CCOC(=O)Cc1nnc(Nc2ccc(C)cc2)c2ccccc12 | -2% | 1 | 5% | 0% | -5% | -75*
CCOC(=O)C(=O)Nc1nc(-c2ccccc2)c(-c2ccccc2)o1 | -5% | 10 | -12% | 0% | 1% | -4
CC(C)OCCCn1c(=S)[nH]c2ccc(N3CCOCC3)cc2c1=O | 0% | -44* | -14% | 2% | 6% | 5
CN1C(=O)C(c2cn(C)c3ccccc23)(c2cn(C)c3ccccc23)c2ccccc21 | x | x | x | x | x | 2
O=C(O)CSc1cc(NS(=O)(=O)c2ccc(Cl)cc2)c2ccccc2c1O | 2% | -53* | 25µM* | -12% | 15% | u
COc1ccc(NC(=S)Nc2cccc3cnccc23)cc1 | 1% | -37* | -25% | 6% | -5% | -1
COc1ccc(C(=O)C2(C(=O)NCc3ccccc3)CC(c3ccccc3C(F)(F)F)=NO2)cc1 (centres undefined) | x | x | x | x | x | -2
O=C(Nc1c(-c2ccccc2)[nH][nH]c1=O)c1ccccc1 | x | x | x | x | x | -22
Cc1nn(-c2cccc(Cl)c2)c2c1C(c1cccnc1)C(C#N)=C(N)O2 (centres undefined) | -1% | -10 | -8% | 2% | 11% | -51*
COc1ccccc1C(=O)Nc1nc2ccccc2[nH]1 | 0% | -7 | -22% | u | 4% | -91*
CC(C)(C)Nc1oc(-c2ccccc2)nc1-c1ccccc1 | x | 1 | x | x | x | x
CC(=O)N1CCCN(C(=O)Cn2cnc3ccccc3c2=O)CC1 | x | x | x | x | x | 2
CCOC(=O)N1CCc2c(sc(NCc3ccc(N(C)C)cc3)c2C(=O)Nc2ccc(OC)cc2)C1 | x | x | 28µM* | x | x | u
CCOC(=O)c1ccc(COC(=O)c2ccc3c(c2)-c2ccccc2C3=O)cc1 | 3% | -1 | -5% | 3% | 21% | 2
CCOc1cc(/C=C/C(=O)c2ccc(OC)c(CN3CCOCC3)c2)cc(Br)c1O | 3% | 2 | 35µM* | 3% | 21% | 2
CN(C)S(=O)(=O)c1ccc2c(c1)/C(=C/c1cc3c([nH]1)CCCC3)C(=O)N2 | 17% | x | 32µM* | x | u | 1
Nc1ccc2nc3c(=O)n(CCc4ccccc4)c(=O)[nH]c3nc2c1 | u | -20 | 16µM* | -2% | u | -11
C=C(C(=O)OCC)C(=O)c1ccccc1 | x | 2 | x | x | x | x
CC(C)CC(=NNC(=O)c1ccncc1)c1cc(Cl)ccc1O | x | x | 28µM* | x | x | 4
CC(CCc1ccc2c(c1)OCO2)NN (centres undefined) | x | x | x | x | x | -2
SMILES | USP2a block | Coupling enz | USP1 inh | GALK inh | Eya2 phos inh | PI4K2A inh
O=S(=O)(Oc1ccccc1/C=N/n1cnnc1)c1ccccc1 | 1% | -49* | -2% | 6% | -7% | -5
CC(=O)NN1C(=O)c2ccc3c4c(ccc(c24)C1=O)C(=O)N(NC(C)=O)C3=O | -1% | -32* | -15% | 0% | 16% | -7
Cc1nc2cc3nc(C(F)(F)F)[nH]c3cc2[nH]1 | 4% | -36* | -26% | 2% | -19% | -4
CCOc1cc(N2CCOCC2)c(OCC)cc1NC(=O)CSc1ncn[nH]1 | -2% | -36* | -3% | -4% | 2% | -1
CC(=O)C1=C(C)OC2(O)c3ccccc3C(=O)C12O (centres undefined) | -10% | -15 | 8.9µM* | -2% | -6% | -54*
COc1cc2c(C(=O)c3ccccc3)c3c4c(cc(OC)c(OC)c4c2cc1OC)CCN3C | x | -14 | x | x | x | x
COC(=O)CCC(=O)OC1(C)C(=O)C=C2C=C(C3CC3)N(Cc3ccccc3)C=C2C1=O (centres undefined) | 10% | 2 | u | -3% | -13% | -4
Oc1cncc(-c2cccnc2)c1 | -1% | x | -20% | x | 17% | 1
c1cnc2cc3c(cc2n1)C1CNCC3C1 | x | x | x | x | x | -1
O=C(Nc1ccc(Cl)cc1)Nc1ccc(Cl)c(C(F)(F)F)c1 | x | x | x | x | x | 2
O=C(O/N=C1\CCCCC1c1ccc([N+](=O)[O-])cc1[N+](=O)[O-])c1c(F)cccc1F (centres undefined) | -3% | -31* | -26% | -1% | -12% | -8
O=[N+]([O-])c1cccc(/C([O-])=C(/C(=S)Nc2cccc3ccccc23)[n+]2ccccc2)c1 | 0% | -42* | -22% | 0% | -3% | -7
O=C(O)c1cc(S(=O)(=O)Nc2ccc3oc(=O)sc3c2)ccc1O | 3% | 17 | 2% | 1% | 6% | -68*
Cc1ccc(N=Cc2c(O)ccc3ccccc23)cc1F | 0% | -47* | 3% | x | -12% | 3
CN1CCc2nc(SCC(=O)Nc3ccc(OC(F)(F)F)cc3)c(C#N)c(-c3cccs3)c2C1 | 2% | -51* | 6% | 1% | 10% | -6
CCCCN(CCCC)S(=O)(=O)c1ccc(C(=O)Nc2sc3c(c2C(N)=O)CCN(CC)C3)cc1 | x | x | u | x | x | 1
Cc1ccccc1CCNC(=O)c1ccc(Cn2c(=O)c3cccn3c3cccnc32)cc1 | x | x | -16% | x | x | -5
COc1ccc(-c2nc3ccccn3c2Cl)cc1 | 1% | -2 | -13% | 15% | 9% | -52*
Cc1cc(O)c(-c2cc(O)c(C)cc2O)cc1O | 1% | -50* | -22% | -1% | -8% | -2
Cc1cc(O)c2c(O)c3c(O)cccc3cc2c1 | x | x | x | x | x | -5
COc1ccc2c(c1)Cc1sc(NC(=O)c3cccc(F)c3)nc1-2 | x | x | u | x | x | -23
CC1(C)Cc2c(sc(NC(=O)COc3cccc4ccccc34)c2C#N)C(C)(C)N1 | -1% | -2 | 18µM* | -5% | 24% | 3
CCCNC(=O)OC[C@H]1O[C@@H](CCO/N=C2/[C@H]3O[C@@H]3[C@@H](O)[C@H]3[C@H]2CCn2c(=O)n(-c4ccccc4)c(=O)n23)C=C[C@@H]1Oc1ccc(OC)cc1 | x | 2 | x | x | x | x
COc1ccc(NC(=O)Nc2ccc(N3CCOCC3)c3nonc23)c(OC)c1 | 0% | -21 | u | 1% | 21% | -8
